Laboratory results from PubChem BioAssay AID651724 (National Center for Advancing Translational Sciences (NCATS), 2012).
Out of some 340,000 compounds screened, about 1,700 (0.5%) were called active. Another 2% or so got no clear call; they are omitted. The sample holds actives, similar compounds and a random draw of the others, so the mix is not that of the screen. Rule as the data show it: active = activity change below about -65%; inconclusive = mostly about -30% to -63%; inactive = weaker than that.

Test system: CtBP / adenovirus E1A interaction (AlphaScreen)
Assay: qHTS Assay for Inhibitors of the CtBP/E1A Interaction
Conditions: AlphaScreen GST-E1A/His-CtBP binding, 1536-well; hits give low values
Outline: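 Steps: dispense buffer (Tris pH 8.0, NaCl 300 mM, TCEP 1 mM, BSA, Tween 20); add 5X protein mix (GST-E1A, His-CtBP, 125 nM each); pin 23 nL compound; 2 h at 37 °C, dark; add 5X beads (50 ug/mL); 1 h; read.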
% is scaled to controls: 0 for no effect and ±100 for the full control effect.

Row | Compound | activity change
1 | C#CCN(C[C@@H]1[C@@H](OC(=O)NC2CC2)[C@@H](OC(=O)NC2CC2)Cn2c(=O)ccc(=O)n21)S(=O)(=O)c1ccc(C)cc1 | 3.71% (inactive)
2 | CNC(=O)C1CN(C(=O)c2cccc(S(=O)(=O)N3CCc4ccccc43)c2)c2ccccc2O1 (configuration not stated) | -7.74% (inactive)
3 | CN(C(=O)CN1CCN(c2cc(-c3ccc(OCc4ccccc4)cc3)ncn2)CC1)c1ccccc1 | 0.325% (inactive)
4 | COCCNC(=O)CSc1nc(N)c(NC(=O)c2ccco2)c(=O)[nH]1 | 12.4% (inactive)
5 | Cc1ccc(Cn2c(C)c3cnn(CC(=O)NCc4ccccn4)c(=O)c3c2C)cc1 | -24.7% (inactive)
6 | CC(NC(=O)c1ccco1)C(=O)Nc1nc(-c2ccccn2)cs1 (configuration not stated) | -88.4% (active)
7 | CCN(CC)C(=O)C1=C(C)N(Cc2ccc(F)cc2)C(=O)C(CC(=O)NCc2cccc3ccccc23)C1 (configuration not stated) | -2.72% (inactive)
8 | COc1cccc(C(NC(C)=O)c2nc(-c3cnc4ccccc4c3)cs2)c1 (configuration not stated) | -20.3% (inactive)
9 | Cc1cccc(-n2cnc(C(=O)NNC(=S)Nc3ccccc3)c2)n1 | -91.7% (active)
10 | CCOC(=O)N1CCN(C(=O)CSc2nc(=O)n3cccc(C)c3n2)CC1 | -4.84% (inactive)
11 | Cc1cc([N+](=O)[O-])c(NC2CCCCC2)c([N+](=O)[O-])c1 | -67.5% (active)
12 | O=C1c2cccc3cccc(c23)C(=O)N1CCCCCc1n[nH]c(=S)o1 | -82.2% (active)
13 | Cc1cc(Br)cn2c(Cc3ccccc3C(F)(F)F)c(C3CCCCC3)nc12 | -6.97% (inactive)
14 | CCOc1cc(/C=N/n2cnnc2)c(Br)cc1O | -6.92% (inactive)
15 | CCCCCc1c(-c2cccc(Br)c2)ncn1CCc1ccccc1OC | -0.685% (inactive)
16 | COc1cccc(-c2cnc3c(NC(C)=O)cc(-c4cc(F)ccc4OC)cn23)c1 | -20.8% (inactive)
17 | CC(C)N=C1CCCC1C(=S)SSC(=S)C1CCCC1=NC(C)C (configuration not stated) | -5.04% (inactive)
18 | C/C(=N\NC(=O)c1ccoc1C)c1ccccc1O | -25.9% (inactive)
19 | CC(C)c1cc(CN2CCOCC2)cc(C(C)C)c1O | 4.14% (inactive)
20 | Cc1nc2ccccc2nc1N/N=C/c1ccc(O)cc1O | -92.6% (active)
21 | C#Cc1ccc(NC(=O)C2(C)CCN2C(=O)Cc2ccc(-c3ccccc3)cc2)cc1 (configuration not stated) | 0.392% (inactive)
22 | O=C1c2ccccc2C(=O)c2c1cccc2N1CCN(CCO)CC1 | -25.7% (inactive)
23 | CC(C)Sc1ncnc2c1cnn2-c1ccccc1 | 0.575% (inactive)
24 | CC(=O)Nc1cccc(-c2ccnc3c2CC(C)(C(=O)NCc2ccccc2)O3)c1 (configuration not stated) | 0.959% (inactive)

Row | Compound | activity change
25 | O=c1[nH][nH]c2c1[C@H](c1ccc(Cl)cc1)O[C@H](CCc1ccccc1)C2 | 1.98% (inactive)
26 | Cc1ccc(S(=O)(=O)CC(=O)Nc2c(C)n(C)n(-c3ccccc3)c2=O)cc1 | -13.1% (inactive)
27 | CCOc1ccc(C(CC(=O)O)NC(=O)Cc2ccccc2)cc1OC (configuration not stated) | -13.3% (inactive)
28 | O=C(NCCCn1ccnc1)C(=O)NCC1OCCN1S(=O)(=O)c1cc(F)ccc1F (configuration not stated) | -71.2% (active)
29 | COc1ccc(C(=O)NCC(=O)N/N=C/c2cccnc2)cc1 | 11.7% (inactive)
30 | Cc1cc(=O)oc2c(C)c(OCC(=O)NCCN3CCOCC3)ccc12 | 0.132% (inactive)
31 | O=S(=O)(c1cccc(C(F)(F)F)c1)N1c2ccccc2-n2cccc2C1c1cccnc1 (configuration not stated) | 1.4% (inactive)
32 | CC(C)Nc1ncnc2c1ncn2[C@H]1CN(Cc2ccncc2)C[C@@H](CO)O1 | 4.17% (inactive)
33 | Cc1ccc(NC(=O)/C(=C/c2ccc([N+](=O)[O-])cc2)NC(=O)c2ccccc2)cc1 | 4.11% (inactive)
34 | O=C1c2ccccc2C(=O)N1CCCCCCN1C(=O)c2ccccc2C1=O | 6.03% (inactive)
35 | Cc1noc(C)c1-c1ccc(C(=O)NCc2ccncc2)c2occc12 | -17.7% (inactive)
36 | OC(c1ccccc1)c1nc(/C=C/c2ccc(C(F)(F)F)cc2)cs1 (configuration not stated) | 7.85% (inactive)
37 | COc1cccc(/C=N/NC(=O)c2[nH]nc3c2CCc2ccccc2-3)c1O | -67.1% (active)
38 | O=C(NCCN1C(=O)C2C3C=CC(C3)C2C1=O)Nc1ccccn1 (configuration not stated) | -15.4% (inactive)
39 | CC1(C(=O)NS(=O)(=O)c2ccc(Cl)cc2)CCN1C(=O)CC1CCCC1 (configuration not stated) | 2.24% (inactive)
40 | O=Cc1cn(CCOc2ccc(F)cc2)c2ccccc12 | 0% (inactive)
41 | COc1cc(C(=O)CCc2ccc3c(c2)OCO3)cc(OC)c1OC | 2.78% (inactive)
42 | CC(=NNC(=S)N1CCCCCC1)c1ccccn1 | -89.7% (active)
43 | COc1ccc(C(C)(C)C)cc1NC(=O)CN(C)C1=NS(=O)(=O)c2ccccc21 | 2.94% (inactive)
44 | CC(=O)Nc1cccc(-c2cc(NC=O)c3ncc(-c4ccc(F)c(Cl)c4)n3c2)c1 | 6.58% (inactive)
45 | NC(c1csc(NC(=O)Nc2ccccc2Oc2ccccc2)n1)c1ccccc1Cl (configuration not stated) | -22.8% (inactive)
46 | O=C(CN1C(=O)C2C3C=CC(C3)C2C1=O)NCCc1ccccc1Cl (configuration not stated) | 12.6% (inactive)
47 | O=C(N/N=C/c1cc([N+](=O)[O-])ccc1O)/C(=C\c1cccs1)NC(=O)c1ccccc1 | -94.1% (active)
48 | COc1ccc(/C=N/NC(=O)c2ccncc2)cc1CN1CCCc2ccccc21 | 13.2% (inactive)

Row | Compound | activity change
49 | COc1ccc(CC(=O)Nc2ccccc2NC(=O)c2ccco2)cc1OC | 5.07% (inactive)
50 | CCOc1ccc(-n2c(O)c(/C=N/Nc3nnc(C)c(=O)[nH]3)c3ccccc3c2=O)cc1 | -92.9% (active)
51 | COC(=O)c1ccc(NCC(=O)c2ccccc2)cc1 | 6.11% (inactive)
52 | O=C(NCCc1ccco1)c1nn(Cc2ccccc2)c(=O)c2ccccc12 | -2.1% (inactive)
53 | CC(=O)Nc1cc(-c2ccc(N3CCN(C)CC3)cc2)cn2c(-c3ccc(F)cc3)cnc12 | -22% (inactive)
54 | CCOc1ccc(CCN2C(=S)N([C@@H](CC(C)C)CN3CCC[C@@H]3CN3C(=S)NC[C@@H]3Cc3ccc(O)cc3)C[C@@H]2CC(C)C)cc1 | -10.9% (inactive)
55 | O=S(=O)(NCCOc1cccc2cccnc12)c1ccc(F)cc1 | 6.61% (inactive)
56 | CC(=O)Nc1cccc(-c2ccnc3c2CC(C)(C(=O)NCc2ccco2)O3)c1 (configuration not stated) | -10.5% (inactive)
57 | CCCS(=O)(=O)NC(=O)C1(C)CCCN(C(=O)c2ccnc(Cl)c2)C1 (configuration not stated) | -15.6% (inactive)
58 | COc1ccc(Cc2nnc(N/N=C/c3ccccc3O)[nH]c2=O)cc1OC | -73.4% (active)
59 | COc1ccccc1-c1cc2nc(NCc3cccc(Cl)c3)ccn2n1 | 3.38% (inactive)
60 | O=C1c2ccccc2C(=O)N1CCCc1nc(-c2ccccc2)no1 | 5.59% (inactive)
61 | C/C(CC(=O)Nc1ccc(N(C)C)cc1)=N\NC(=O)c1ccccc1F | -8.83% (inactive)
62 | Cc1ccc2cccc([N+](=O)[O-])c2n1 | -11.4% (inactive)
63 | COc1ccc(CN2CCC(C)(Oc3cccc(F)c3)C2)c2ccccc12 (configuration not stated) | -13.7% (inactive)
64 | CC1CCN(C(=O)CSc2nnc(-c3ccco3)n2N)CC1 | 1.76% (inactive)
65 | NC(c1ccccc1)c1csc(NC(=O)Nc2cccc(C(F)(F)F)c2)n1 (configuration not stated) | -14.2% (inactive)
66 | Cc1c(Cl)c([N+](=O)[O-])nn1Cc1ccc(C(=O)N/N=C\c2cc(Cl)ccc2O)o1 | -70.3% (active)
67 | CCCCNC(=O)CSc1nc2n[nH]c(C)c2c(=N)n1-c1cccc(Cl)c1C | -0.913% (inactive)
68 | CC1(C(=O)NS(=O)(=O)c2ccccc2)CCN1C(=O)Cc1ccc(-c2ccccc2)cc1 (configuration not stated) | 1.02% (inactive)
69 | C[C@@H]1CN([C@@H](C)CO)C(=O)c2cc(Br)cnc2O[C@H]1CN(C)Cc1ccc(-c2ccccc2)cc1 | -2.2% (inactive)
70 | O=C(CSc1nnc(-c2ccncc2)o1)Nc1cccc(Cl)c1 | 6.8% (inactive)
71 | CCCCc1c(-c2ccc(Br)cc2)ncn1CCc1ccccc1OC | -11.3% (inactive)
72 | CCOc1cccc(/C=N/NC(=S)NCCN2CCOCC2)c1O | -80.7% (active)
